Measurements as given in PubChem BioAssay (NCATS).
Records with an inconclusive call do not appear. Where a call stands in place of a potency, no number is given. Active and inactive are the calls of the source. Calls come from the whole dose curve; as a rule, active = well fitted inhibition curve with a large enough effect; inconclusive = small, poorly fitted or top-dose-only effect; inactive = flat fitted curve, though single readings scatter.

Key:
Assay in all cases: qHTS profiling for inhibitors of Plasmodium falciparum proliferation (AID 504749); note: nearly all actives have a fitted effect of over 60% in size
Conditions in all cases: P. falciparum in erythrocytes, SYBR Green DNA, 72 h; series mostly up to 28.7 µM
PAD = tested on: PAD
How it was run: (§1)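 P. falciparum-infected erythrocytes (0.3% parasitemia, 2.5% hematocrit) incubated with compound 72 h at 37 C, 5% CO2. Parasite DNA detected by SYBR Green after lysis, overnight at room temperature; normalised to 0.29 uM artemisinin and DMSO.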

PC15 = tested on: PC15
How it was run: as §1

PC26 = tested on: PC26
How it was run: as §1

P94_40 = tested on: P94_40
How it was run: as §1

SC27B = tested on: SC27B
How it was run: as §1

TAB165 = tested on: TAB165
How it was run: as §1

TAB113 = tested on: TAB113
How it was run: as §1

P93_24 = tested on: P93_24
How it was run: as §1

PC49 = tested on: PC49
How it was run: as §1

TAB109 = tested on: TAB109
How it was run: as §1
Potency is the fitted concentration of half-maximal effect.

**Q.** Which Potency (PAD) does the source give for CCc1cccc(N(C)C(N)=Nc2cccc3ccccc23)c1 here?
**A.** 4.47 µM (active)

**Q.** What about the Potency (PC15) of the same compound?
**A.** 5.01 µM (active)

**Q.** And the Potency (PC26)?
**A.** 4.26 µM (active)

**Q.** CCOC(=O)C1=C(C)NC(C)=C(C(=O)OC)C1c1cccc([N+](=O)[O-])c1 (stereo unspecified) was tested. Which Potency (P94_40) did it give?
**A.** 11.2 µM (active)

**Q.** What about the Potency (SC27B) of the same compound?
**A.** 12.6 µM (active)

**Q.** And the Potency (TAB165)?
**A.** 10 µM (active)

**Q.** Which Potency (PAD) does the source give for CC1=NS(=O)(=O)c2cc(Cl)ccc2N1 here?
**A.** inactive

**Q.** And the Potency (PC26)?
**A.** inactive

**Q.** What about the Potency (SC27B) of the same compound?
**A.** inactive

**Q.** And the Potency (TAB113)?
**A.** inactive

**Q.** With Brc1c(NC2=NCCN2)ccc2nccnc12 as the compound, how does the Potency (P93_24) read?
**A.** 11.2 µM (active)

**Q.** What about the Potency (P94_40) of the same compound?
**A.** inactive

**Q.** And the Potency (PC49)?
**A.** inactive

**Q.** And the Potency (SC27B)?
**A.** inactive

**Q.** For NC(=O)N1c2ccccc2C=Cc2ccccc21, which Potency (P93_24) is on record?
**A.** inactive

**Q.** What about the Potency (PAD) of the same compound?
**A.** inactive

**Q.** And the Potency (PC15)?
**A.** inactive

**Q.** And the Potency (PC26)?
**A.** inactive

**Q.** What about the Potency (PC49) of the same compound?
**A.** inactive

**Q.** And the Potency (SC27B)?
**A.** inactive

**Q.** What about the Potency (TAB109) of the same compound?
**A.** inactive

**Q.** What about the Potency (TAB113) of the same compound?
**A.** inactive

**Q.** What about the Potency (TAB165) of the same compound?
**A.** inactive

**Q.** For Fc1ccc(C(c2ccc(F)cc2)N2CCN(C/C=C/c3ccccc3)CC2)cc1, which Potency (P93_24) is on record?
**A.** 8.91 µM (active)

**Q.** And the Potency (TAB165)?
**A.** 11.2 µM (active)

**Q.** With C=CCc1ccccc1OCC(O)CNC(C)C (stereo unspecified) as the compound, how does the Potency (P93_24) read?
**A.** 4.47 µM (active)

**Q.** What about the Potency (P94_40) of the same compound?
**A.** 12.6 µM (active)

**Q.** What about the Potency (PC49) of the same compound?
**A.** inactive

**Q.** What about the Potency (TAB165) of the same compound?
**A.** 10 µM (active)

**Q.** CCCCNc1ccc(C(=O)OCCN(C)C)cc1 was tested. Which Potency (P93_24) did it give?
**A.** inactive

**Q.** And the Potency (P94_40)?
**A.** inactive

**Q.** And the Potency (PAD)?
**A.** inactive

**Q.** What about the Potency (SC27B) of the same compound?
**A.** inactive

**Q.** What about the Potency (TAB109) of the same compound?
**A.** inactive

**Q.** What about the Potency (TAB113) of the same compound?
**A.** inactive

**Q.** What about the Potency (TAB165) of the same compound?
**A.** inactive

**Q.** With CC(C)[N+](C)(CCOC(=O)C1c2ccccc2Oc2ccccc21)C(C)C as the compound, how does the Potency (PC15) read?
**A.** inactive

**Q.** What about the Potency (PC26) of the same compound?
**A.** inactive

**Q.** What about the Potency (PC49) of the same compound?
**A.** inactive

**Q.** With Cc1nc2ccccn2c(=O)c1CCN1CCC(C(=O)c2ccc(F)cc2)CC1 as the compound, how does the Potency (PC26) read?
**A.** inactive

**Q.** And the Potency (SC27B)?
**A.** inactive

**Q.** And the Potency (TAB113)?
**A.** inactive

**Q.** How did the Potency (PAD) turn out when CN(C)CC[C@@H](c1ccc(Br)cc1)c1ccccn1 was run?
**A.** inactive

**Q.** And the Potency (SC27B)?
**A.** inactive

**Q.** What does the source list for CN(C(=O)CCCOc1ccc2[nH]c(=O)ccc2c1)C1CCCCC1?
**A.** Potency (PC15): inactive; Potency (SC27B): inactive; Potency (TAB109): inactive; Potency (TAB113): inactive

**Q.** CCCCNc1c(C(=O)OCC)c(C)nc2c1cnn2CC was tested. Which Potency (P93_24) did it give?
**A.** inactive

**Q.** What about the Potency (PAD) of the same compound?
**A.** inactive

**Q.** What about the Potency (PC15) of the same compound?
**A.** inactive

**Q.** What about the Potency (PC26) of the same compound?
**A.** inactive

**Q.** And the Potency (PC49)?
**A.** inactive

**Q.** And the Potency (SC27B)?
**A.** inactive

**Q.** And the Potency (TAB109)?
**A.** inactive

**Q.** And the Potency (TAB113)?
**A.** inactive

**Q.** Which Potency (P93_24) does the source give for COCCCC/C(=N\OCCN)c1ccc(C(F)(F)F)cc1 here?
**A.** 8.91 µM (active)

**Q.** And the Potency (PC49)?
**A.** inactive

**Q.** What about the Potency (TAB165) of the same compound?
**A.** 7.94 µM (active)

**Q.** What does the source list for CN(C)CCN(Cc1cccs1)c1ccccn1?
**A.** Potency (P93_24): 7.94 µM (active); Potency (P94_40): 10 µM (active); Potency (PC49): 10 µM (active); Potency (TAB109): 4.47 µM (active)

**Q.** Which Potency (PC26) does the source give for NC(N)=NC(=O)Cc1c(Cl)cccc1Cl here?
**A.** 7.57 µM (active)

**Q.** What about the Potency (TAB113) of the same compound?
**A.** inactive

**Q.** With CN(C)CCOC(=O)COc1ccc(Cl)cc1 as the compound, how does the Potency (P93_24) read?
**A.** inactive

**Q.** And the Potency (P94_40)?
**A.** inactive

**Q.** What about the Potency (PAD) of the same compound?
**A.** inactive

**Q.** And the Potency (SC27B)?
**A.** inactive

**Q.** What about the Potency (TAB109) of the same compound?
**A.** inactive

**Q.** What about the Potency (TAB113) of the same compound?
**A.** inactive

**Q.** And the Potency (TAB165)?
**A.** inactive

**Q.** Which results are given for Cc1ccc(=O)n(-c2ccccc2)c1?
**A.** Potency (P93_24): inactive; Potency (P94_40): inactive; Potency (PC15): inactive; Potency (PC26): inactive; Potency (PC49): inactive; Potency (SC27B): inactive; Potency (TAB109): inactive; Potency (TAB113): inactive; Potency (TAB165): inactive

**Q.** What does the source list for CCCCCCCC/C=C\CCCCCCCC(=O)NCc1ccc(O)c(OC)c1?
**A.** Potency (PC26): inactive; Potency (SC27B): 10 µM (active); Potency (TAB165): 8.91 µM (active)

**Q.** With COCCOC(=O)C1=C(C)NC(C)=C(C(=O)OC(C)C)C1c1cccc([N+](=O)[O-])c1 (stereo unspecified) as the compound, how does the Potency (PC26) read?
**A.** 12 µM (active)

**Q.** What about the Potency (PC49) of the same compound?
**A.** inactive

**Q.** What about the Potency (TAB165) of the same compound?
**A.** 10 µM (active)

**Q.** Cc1nc2sccn2c(=O)c1CCN1CCC(=C(c2ccc(F)cc2)c2ccc(F)cc2)CC1 was tested. Which Potency (P94_40) did it give?
**A.** 11.2 µM (active)

**Q.** And the Potency (TAB165)?
**A.** 12.6 µM (active)

**Q.** CN(C)CCCN1c2ccccc2Sc2ccc(C(F)(F)F)cc21 was tested. Which Potency (PC49) did it give?
**A.** 8.91 µM (active)

**Q.** And the Potency (TAB165)?
**A.** 12.6 µM (active)

**Q.** For CNCCC(Oc1ccccc1OC)c1ccccc1 (stereo unspecified), which Potency (PC49) is on record?
**A.** 3.16 µM (active)

**Q.** And the Potency (TAB165)?
**A.** 11.2 µM (active)

**Q.** With CCCN1C[C@H](CSC)C[C@@H]2c3cccc4[nH]cc(c34)C[C@H]21 as the compound, how does the Potency (PC15) read?
**A.** inactive

**Q.** And the Potency (PC49)?
**A.** inactive

**Q.** What about the Potency (SC27B) of the same compound?
**A.** 11.2 µM (active)

**Q.** And the Potency (TAB109)?
**A.** 12.6 µM (active)

**Q.** And the Potency (TAB165)?
**A.** 14.1 µM (active)

**Q.** How did the Potency (PC26) turn out when CN1C[C@H](C(=O)N[C@]2(C)O[C@@]3(O)[C@@H]4CCCN4C(=O)[C@H](Cc4ccccc4)N3C2=O)C[C@@H]2c3cccc4[nH]cc(c34)C[C@H]21 was run?
**A.** 1.2 µM (active)

**Q.** OC(CCN1CCCCC1)(c1ccccc1)C1CCCCC1 (stereo unspecified) was tested. Which Potency (PAD) did it give?
**A.** inactive

**Q.** And the Potency (PC15)?
**A.** inactive

**Q.** And the Potency (SC27B)?
**A.** inactive

**Q.** What about the Potency (TAB113) of the same compound?
**A.** inactive

**Q.** What about the Potency (TAB165) of the same compound?
**A.** inactive

**Q.** CN(C)CC/C=C1\c2ccccc2COc2ccccc21 was tested. Which Potency (PAD) did it give?
**A.** inactive

**Q.** And the Potency (PC15)?
**A.** inactive

**Q.** CN(C)CCCN1c2ccccc2Sc2ccccc21 was tested. Which Potency (PC15) did it give?
**A.** 2 µM (active)

**Q.** COc1ccc(CCN(C)CCCC(C#N)(c2cc(OC)c(OC)c(OC)c2)C(C)C)cc1OC (stereo unspecified) was tested. Which Potency (PC15) did it give?
**A.** inactive

**Q.** And the Potency (PC49)?
**A.** inactive

**Q.** With CCC(=O)c1ccc2c(c1)N(CCCN(C)C)c1ccccc1S2 as the compound, how does the Potency (PC49) read?
**A.** inactive

**Q.** What about the Potency (SC27B) of the same compound?
**A.** inactive
